Compound activity deposited in PubChem by Sanford-Burnham Center for Chemical Genomics.
CYP2C9 inhib – inhibitors of human CYP2C9 | inhibition, % at 5 µM | 96,000 tested, 20% active | AID 777 | P11712 | CYP2C9 Supersomes, luciferin-H conversion, luminescence;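 active = blocking of liver enzyme CYP2C9 beyond about 50% at 5 µM, limit read from the data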
Pyk2 oligo antag – blocks oligomerization of human Pyk2 in cells. Q14289. Q293 cells, Pyk2 FERM NanoBiT luminescence; active compounds read low. z-score (the deposit names both 25 µM and 10 µM). 99,000 tested, 0.83% active;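 active = Z-score of -3 or lower, scaled per plate to the spread of control and sample wells; inactive = z-score above -3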;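 note: negative z-score means lost luminescence so less FERM oligomerization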
CYP2C19 activ – increases human CYP2C19 enzyme activity | P33261 | recombinant CYP2C19, luciferin-H EGE luminescence; active compounds read high; 0 = fully inhibited enzyme, 1 = untreated enzyme | activation factor at 5 µM | 96,000 tested, under 10 active;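 active = activation factor of at least 2 at 5 µM in the primary screen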;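 note: 0 = wells with 2.5 mM tranylcypromine and 1 = vehicle-only wells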
Target sequence (P33261 whole entry, looked up): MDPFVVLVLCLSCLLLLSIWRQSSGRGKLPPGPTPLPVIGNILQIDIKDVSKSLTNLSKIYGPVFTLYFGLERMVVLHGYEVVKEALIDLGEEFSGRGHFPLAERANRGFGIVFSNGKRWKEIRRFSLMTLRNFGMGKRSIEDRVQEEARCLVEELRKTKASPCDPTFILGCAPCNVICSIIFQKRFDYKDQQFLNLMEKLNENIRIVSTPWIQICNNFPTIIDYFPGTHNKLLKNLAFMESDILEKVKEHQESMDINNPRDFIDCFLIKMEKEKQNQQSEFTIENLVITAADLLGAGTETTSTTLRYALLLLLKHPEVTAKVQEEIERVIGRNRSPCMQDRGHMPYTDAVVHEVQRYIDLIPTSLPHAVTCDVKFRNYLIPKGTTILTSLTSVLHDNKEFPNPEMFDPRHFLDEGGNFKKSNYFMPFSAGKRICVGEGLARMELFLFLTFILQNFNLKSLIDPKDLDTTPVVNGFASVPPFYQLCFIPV
CYP2C9 activ – increases human cytochrome P450 2C9 activity. P11712. recombinant CYP2C9, luciferin-H conversion, luminescence; active compounds read high; factor 1 = untreated enzyme, 0 = blocked. activation factor at 5 µM. 96,000 tested, 1.4% active. AID 1024;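 active = activation factor of 2 or more for CYP2C9 at a 5 µM dose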;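 note: 0 = sulfaphenazole-blocked wells and 1 = vehicle-only wells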
CYP2C19 inh – blocks human cytochrome P450 2C19; P33261; CYP2C19 Supersomes, luciferin-H EGE luminescence, 30 min; inhibition, % at 5 µM; 96,000 tested, 21% active; AID 778;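 active = CYP2C19 inhibition above a set limit at 5 µM in the primary screen, cut at about 50% in these data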;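 note: plate controls were negative control wells for no effect and 2.5 mM tranylcypromine positive control for full effect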
Active calls of the source: *; . = no result given. Rows were chosen to be rich in hits. Some 28% of all compounds tested hit in one or more screens of this group.

SMILES	CYP2C9 inhib	Pyk2 oligo antag	CYP2C19 activ	CYP2C9 activ	CYP2C19 inh
O=C(NCc1cccc(CNC(=O)c2ccco2)c1)c1ccco1	-6.5	0.32	1	1.1	4.3
Cn1c(=O)c2c3c(sc2n2c(SCC(N)=O)nnc12)CC(C(C)(C)C)CC3 (stereo not drawn)	14.4	-0.05	0.4	0.9	57.5*
O=c1c(-c2nnc(SCc3ccc(Cl)cc3Cl)o2)cccn1Cc1ccccc1	65.6*	-1.58	0.2	0.3	75.8*
CN(CCOCCOc1ccc2ccccc2c1)Cc1ccccc1	10.9	0.86	0.6	0.9	38.6
O=C(Nc1nccs1)c1cccc(NC(=O)c2ccco2)c1	.	-0.67	.	.	.
CCN(CC)S(=O)(=O)c1cccc2c(N(C)C)cccc12	-34.2	-1.36	0.4	1.3	57.0*
O=C(NCc1ccco1)c1cc2c(s1)CCCCC2	-2.2	2.65	0.9	1	8.9
Cn1c(Cc2cccs2)nnc1SCc1nc2ccccc2[nH]1	2.7	-0.92	0.4	1	58.7*
COc1ccc(NC(=O)N2CCC(n3nnc4cc(C)ccc43)CC2)cc1	.	-0.61	.	.	.
Cc1c(NC(=O)CSc2ccccc2C(=O)Nc2cccnc2)c(=O)n(-c2ccccc2)n1C	9.3	0.48	1.1	0.9	-6.2
CC(NC(=O)CSc1nc2ccccc2n1CCC#N)c1ccc(F)cc1 (stereo not drawn)	54.7*	-0.09	0.1	0.5	93.7*
CCOC(=O)c1sc(NC(NC(=O)c2ccco2)(C(=O)OC)C(F)(F)F)nc1C (stereo not drawn)	55.9*	-0.7	0.9	0.4	7.4
CC(=O)Nc1ccc(S(=O)(=O)NCCc2ccc(F)cc2)cc1	37.3	0.27	0.4	0.6	57.9*
O=C(Nc1ccc(Oc2cccc3ccccc23)cc1)c1ccco1	-36.8	-0.48	0.6	1.4	39.8
CCCCOc1ccc(C(=O)C(CN2CCOCC2)c2ccccc2)cc1 (stereo not drawn)	.	-1.21	.	.	.
CC(C)Cn1c(-c2ccccc2F)n[nH]c1=S	46.2	0.89	0.2	0.5	80.7*
Cc1ccc(CNc2nc(N)c([N+](=O)[O-])c(Nc3cccc(F)c3)n2)cc1	65.2*	0.8	0.5	0.3	50.0*
Cc1ccc(NC(=O)CCn2cccc2)cc1F	61.3*	-0.17	0	0.4	95.8*
Cc1cc2cc(C(c3nnnn3Cc3ccco3)N3CCCCC3)c(=O)[nH]c2cc1C (stereo not drawn)	1.2	0.17	1	1	-2.0
O=C1CC(N2CCN(Cc3ccc4c(c3)OCO4)CC2)C(=O)N1c1ccccc1 (stereo not drawn)	7.7	0.17	0.9	0.9	10.0
CCOC(=O)c1c(NC(=O)CN2CCCCC2)sc2c1CCN(C(=O)OCC)C2	47.1	-1.16	0.3	0.5	65.2*
CCN(CC)c1nc(C)nc2c1cnn2CCc1ccccc1	13.7	-1.67	0	0.9	97.2*
COc1ccccc1N1CCN(C(c2ccc(Cl)cc2)c2nnnn2C(C)(C)C)CC1 (stereo not drawn)	86.9*	-2.47	0.1	0.1	89.0*
O=C(Nc1ccccc1C(=O)NCc1ccco1)c1ccccc1	73.8*	-1.58	0.5	0.3	54.3*
CCCCS(=O)(=O)NC1=NCN(Cc2ccco2)CN1	9.9	-0.32	1	0.9	3.2
SMILES	CYP2C9 inhib	Pyk2 oligo antag	CYP2C19 activ	CYP2C9 activ	CYP2C19 inh
CCN1CCN(CCCNC(=O)c2cc3sccc3n2CC)CC1	-5.8	.	1.1	1.1	-12.3
Cc1cc(C)n(-c2nc3sc4c(c3c3nnc(SC(C)C)n23)CC(C)(C)OC4)n1	.	-1.5	.	.	.
Cc1onc(-c2ccccc2Cl)c1C(=O)Nc1nnc(-c2ccc(Cl)cc2Cl)s1	65.6*	.	1	0.3	4.5
CCS(=O)(=O)N1Cc2ccccc2CC1C(=O)OCC(=O)Nc1ccc(SC(F)F)cc1 (stereo not drawn)	93.1*	0.22	0.2	0.1	77.8*
CCOC(=O)n1c(=O)n(Cc2c(Cl)cccc2Cl)c2ccccc21	48.0	-1.91	0.4	0.5	60.6*
O=C(O)c1ccc(OCCn2ccnc2)cc1	-5.7	.	1.2	1.1	-20.1
CN(CCCNC(=O)c1cn(C)c2ccc(S(=O)(=O)N(C)C)cc2c1=O)c1ccccc1	60.1*	.	0.8	0.4	22.6
